Measured values reported in PubChem BioAssay.
Calls of active or inactive are those of the source. The rule behind the calls is not given here.

What follows are molecules tested against Pantothenate synthetase (Mycobacterium tuberculosis (strain ATCC 25618 / H37Rv)) (UniProt P9WIL5) (assay: Coupled enzyme confirmation of inhibitors against recombinant Mtb PanC (AID 375;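 note: 0% = full reaction with vehicle and 100% = no enzyme background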)). Settings: coupled enzyme assay; at 10 µM, active compounds read high.
Chain of Pantothenate synthetase (Mycobacterium tuberculosis (strain ATCC 25618 / H37Rv)) (P9WIL5 whole entry, looked up): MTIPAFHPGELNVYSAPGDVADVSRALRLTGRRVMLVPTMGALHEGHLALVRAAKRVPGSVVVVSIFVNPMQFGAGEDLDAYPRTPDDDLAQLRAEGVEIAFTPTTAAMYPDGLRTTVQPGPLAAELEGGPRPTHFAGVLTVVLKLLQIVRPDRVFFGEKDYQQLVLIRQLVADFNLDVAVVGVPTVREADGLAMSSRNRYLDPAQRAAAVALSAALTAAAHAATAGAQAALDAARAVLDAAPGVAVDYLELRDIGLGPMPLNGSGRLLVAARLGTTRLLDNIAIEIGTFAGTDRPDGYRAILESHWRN

Compound	inhibition
C=CCn1cc(C(=O)NCCOC)c(=O)c2cc(S(=O)(=O)N(CC)CC)ccc21	0% (inactive)
CCCCN(c1ccccc1)S(=O)(=O)c1ccc2c(c1)CCN2C(=O)CCC(=O)O	0% (inactive)
CCSc1nc2c(c(=O)[nH]1)C(c1cccnc1)C(C(=O)OC(C)C)=C(C)N2 (stereo not given)	0% (inactive)
COP(C)(=O)c1c(C)nn(-c2ccccc2)c1C (stereo not given)	0% (inactive)
Cn1c(C(=O)NCC2CCCO2)cc2c(=O)[nH]c3ccccc3c21 (stereo not given)	8% (inactive)
O=C(CN1C(=O)CSC1=O)N1CCc2ccccc2C1	3% (inactive)
CCSCCC(NC1=CC(=O)CC(C)(C)C1)C(=O)O (stereo not given)	0% (inactive)
CCOC(=O)C1CCCN(C(=O)c2sc3nc(-c4ccccc4)cn3c2C)C1 (stereo not given)	0% (inactive)
CCOc1cc(C2C(C#N)=C(N)OC(C)=C2C(C)=O)cc(Br)c1O (stereo not given)	1% (inactive)
O=C(O)c1c(Cl)c(Cl)c(Cl)c(Cl)c1C(=O)N1CCOCC1	0% (inactive)
Cc1cc(C)nc(N2CCC(C(=O)Nc3ccc(Oc4ccccc4)cc3)CC2)n1	0% (inactive)
O=C(NCc1ccccn1)c1cc(-n2cnnc2)ccc1Cl	0% (inactive)
Cc1ccc(-c2nnc(SCC(=O)N3c4ccccc4NC(=O)C3(C)C)n2N)cc1	1% (inactive)
Cc1cccc(CC2CC(=O)N(c3ccccc3)C2=O)c1 (stereo not given)	0% (inactive)
COC(=O)c1c(NC(=O)C2CC=CCC2C(=O)O)sc(C(N)=O)c1C (stereo not given)	1% (inactive)
Cc1ccc(-c2cc3nc4c(c(=O)n3[nH]2)CCCC4)cc1	6% (inactive)
Cc1cc2ccccn2c1C(=O)c1ccncc1	5% (inactive)
COc1ccccc1NC(=O)CSc1nnc(Cn2nnc(-c3ccccc3)n2)n1-c1ccccc1	0% (inactive)
O=C(O)C1C2CCC(O2)C1C(=O)NCCC1=CCCCC1 (stereo not given)	3% (inactive)
CCOC(=O)CC(=O)Nc1c(C)cc(C)cc1C	4% (inactive)

Compound	inhibition
CCn1cc(C(=O)OCc2ccc(F)cc2)c(=O)c2ccc(C)nc21	5% (inactive)
Cc1ccc2cc(C(c3nnnn3CC3CCCO3)N3CCc4ccccc4C3)c(=O)[nH]c2c1 (stereo not given)	0% (inactive)
COc1ccc(C2=NOC(C(=O)Nc3cc(Br)ccc3O)C2)cc1OC (stereo not given)	3% (inactive)
CC(C)(C)NC(=O)NC(=O)COc1ccccc1C#N	3% (inactive)
O=C(c1ccc(Cl)cc1)C1CCN(C(=O)NC2CCCCC2)CC1	0% (inactive)
COc1ccccc1-c1nnc(NC(=O)c2ccc(S(=O)(=O)N(C)Cc3ccccc3)cc2)o1	0% (inactive)
CCCN(CC1CC1)C(=O)Nc1ccccc1C	1% (inactive)
CCOC(=O)N1CCN(CC(O)COc2ccccc2C(C)CC)CC1 (stereo not given)	7% (inactive)
O=C(O)C1CC(=O)N(c2ccc(OCc3ccccc3Cl)cc2)C1 (stereo not given)	0% (inactive)
Cc1ccc(NC(=O)CCC(=O)O)cc1F	0% (inactive)
CCC(=O)Nc1cc(Cl)ccc1N1CCN(C(=O)CC)CC1	0% (inactive)
Cc1ccc(S(=O)(=O)N2CCOCC2)cc1C(=O)Nc1ccccn1	0% (inactive)
CCOc1ccc2[nH]c(C)cc(=O)c2c1	0% (inactive)
c1ccc(CNc2ncnc3ccccc23)cc1	12% (inactive)
CCOC(=O)C1=C(C)NC(C)=C(C(=O)OC)C1c1cccc([N+](=O)[O-])c1 (stereo not given)	7% (inactive)
Clc1cccc(N2CCN(Cc3nc(-c4ccccc4)no3)CC2)c1	0% (inactive)
O=C(CN1CCN(Cc2ccc(F)cc2Cl)C1=O)NCCCN1CCOCC1	0% (inactive)
N#C/C(C(=O)NCc1ccco1)=C1/SC(Cc2ccc(F)cc2)C(=O)N1c1ccccc1 (stereo not given)	0% (inactive)
CCNC(=O)CC1C(=O)N(c2ccccc2)C(=O)N1Cc1ccc(OC)cc1 (stereo not given)	0% (inactive)
Cn1cc(C(=O)NC2CCCCCCC2)c(=O)c2cc(S(=O)(=O)N3CCCC3)ccc21	0% (inactive)
